Data: PubChem BioAssay (NCI)
This is part of a sample that, as a whole, favours compounds with a hit. Of some 83,000 tested, about 20% had one in any assay.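 Assay: single dose, 48 h. Readout: percent growth (0 = no net growth; negative = cell death). Active: <10.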 Active and inactive are the calls of the source.

The molecules below were run on HL-60(TB) leukemia (assay: NCI-60 one-dose screen, 48 h (100 = growth as untreated, 0 = no growth, -100 = all killed)). Conditions: 10 µM unless noted.

Row | Compound | growth
1 | CCCC1(c2ccccc2)NC(=O)NC1=O (stereo not given) | 144% (inactive)
2 | O=C1c2cc3c(cc2-c2c1c1cc(Cl)c(Cl)cc1c(=O)n2CCCn1ccnc1)OCO3 | -19.4% (active)
3 | O=C(Nc1ccc(Cl)cc1)Nc1ccc(Oc2nncc3ccccc23)cc1 | 3.65% (active)
4 | COCCOc1cc2ncnc(N3CCN(S(=O)(=O)c4ccccc4Cl)CC3)c2cc1OCCOC | 56% (inactive)
5 | COc1cc(C(=O)CCCl)ccc1O | 95.8% (inactive)
6 | O=c1oc2ccc(I)cc2c(=O)n1-c1ccc(Br)cc1F | -27.8% (active)
7 | O=c1cc(-c2ccccc2)oc2c1ccc1ccccc12 | 106% (inactive)
8 | Cc1ccc(Cc2cnc(NC(=O)/C=C/c3ccc(C)o3)s2)cc1 | -33% (active)
9 | CN1CCN(CCCOc2cccc3nc(Nc4cc(Cl)cc(Cl)c4)ccc23)CC1 | 56.4% (inactive)
10 | C=C1C(=O)O[C@H]2[C@H]1CC/C(C(=O)NCCCCCNC(=O)/C1=C/CC[C@@]3(C)O[C@H]3[C@H]3OC(=O)C(=C)[C@@H]3CC1)=C\CC[C@@]1(C)O[C@@H]21 | 89.4% (inactive)
11 | O=S(=O)(NCCNc1nccc(-c2c(-c3ccccc3)nc3sccn23)n1)c1ccc(O)cc1 | 68% (inactive)
12 | CCOC(=O)c1[nH]c2c(c1C)-c1[nH]c(=O)c(S(=O)(=O)c3ccccc3)cc1SC2 | 54.7% [100 µM] (inactive)
13 | COc1cc(-c2nc(SCCC(C)C)nc(N3CCOCC3)c2C#N)cc(OC)c1OC | 95.2% (inactive)
14 | C[C@H](NC(=O)c1c(N)nn2cccnc12)c1cc2cccc(C#Cc3cnn(C)c3)c2c(=O)n1-c1ccccc1 | -18.2% (active)
15 | C=CCn1c(SCC(=O)Nc2ccc(/C(C)=N/O)cc2)nnc1-c1cc(-c2ccc(S(N)(=O)=O)cc2)nc2ccccc12 | 7.74% (active)
16 | COc1cccc(C2C3=C(COC3=O)N(CCO)c3cc4c(cc32)OCO4)c1 (stereo not given) | -2.69% (active)
17 | COc1ccccc1/C=C1\COc2ccc(O)c(O)c2C1=O | -21.9% (active)
18 | CCOC(=O)c1c(C(=O)OCC)c2cc(-c3ccn4c(C(=O)c5ccccc5)c(C(=O)OCC)c(C(=O)OCC)c4c3)ccn2c1C(=O)c1ccccc1 | 86.3% (inactive)
19 | CC1(C)CN(CCNc2nccc(-c3c(-c4cccc(O)c4)nc4sccn34)n2)S(=O)(=O)N1 | 82.5% (inactive)
20 | C1Cc2onc(-c3noc4c3CCC4)c2C1 | 103% (inactive)

Row | Compound | growth
21 | C/C(=C\CCc1ccoc1)CC/C=C(\C)CCCNc1ccc(F)cc1 | 9.6% (active)
22 | COc1ccc(-c2nc(SCCC(C)C)nc(N/N=C(/C)c3ccc(C)cc3)c2C#N)cc1 | 89.8% (inactive)
23 | CCCCCCCCCCCCCCCCOc1ccc(S(=O)(=O)N(C)C)cc1[N+](=O)[O-] | 110% (inactive)
24 | CC(=O)OC[C@]12CC[C@@H]([C@@H](C)C(N)=O)[C@@H]1[C@H]1CC[C@@H]3[C@@]4(C)CC[C@H](OC(C)=O)C(C)(C)[C@@H]4CC[C@@]3(C)[C@]1(C)CC2 | -23.1% [100 µM] (active)
25 | C/C(=N\N=C1/SCC(=O)N1c1ccccc1)c1ccco1 | 99% (inactive)
26 | COc1ccc(-c2nc([C@@H](C)Sc3nc(N)cc(N)n3)c(C)s2)cc1OCCN1CCOCC1 | 105% (inactive)
27 | O=C(Nc1ccc(Cl)c(Cl)c1)NS(=O)(=O)c1cnccc1Oc1ccc(F)cc1 | 54% (inactive)
28 | Clc1cc(Cl)cc(N2N=C(c3cccc(Nc4ccncc4)c3)CC2c2ccccc2)c1 (stereo not given) | 4.62% (active)
29 | CCCCCCNC(=O)Oc1ccc(/C(=C(\C)c2ccc(Cl)cc2)c2ccc(OCCCN(C)C)cc2)cc1 | 62.9% (inactive)
30 | C=C[Si](OC(C)=O)(OC(C)=O)OC(C)=O | 94.3% (inactive)
31 | COc1ccc(COC(=O)CC(C)C)cc1 | 99.7% (inactive)
32 | CC1=C2[C@@H](CC1)[C@]1(C)O[C@@](c3ccccc3)(C[C@H]1OC(=O)CO)[C@H]2OC(=O)/C=C/c1ccccc1 | 88.5% (inactive)
33 | NC(=O)c1ccc[n+](Cc2ccc(Cl)cc2Cl)c1 | 73.1% (inactive)
34 | Cc1c(O)cccc1O | 110% (inactive)
35 | COc1ccc(NC(=O)c2sc3nc4c(cc3c2N)C(O)CCC4)cc1 (stereo not given) | 93.2% (inactive)
36 | CCN(CC)CCCCNc1ccc(NCCCCN(CC)CC)c2c1C(=O)c1ccccc1C2=O | 70% (inactive)
37 | CN(C)c1ccc(/C=C/C2=[N+](C)c3ccccc3C2(C)C)cc1 | -18.4% (active)
38 | C=C1C(=O)O[C@H]2[C@H]1CC/C(Cn1cc(-c3ccc(N)cc3)nn1)=C\CC[C@@]1(C)O[C@@H]21 | -27.9% (active)
39 | Cc1cc(Nc2nc(N3CCOCC3)nc3ccccc23)n[nH]1 | 63.1% (inactive)
40 | c1ccc2cc(Cn3cc(CSc4nc5ccccc5s4)nn3)ccc2c1 | 102% (inactive)
